PubChem BioAssay AID485294 (National Center for Advancing Translational Sciences (NCATS), 2010)
The whole screen tested about 370,000 compounds, of which about 150 (0.041%) were called active. Entries that show only a call come without a potency. Roughly 14% stayed inconclusive and do not appear here. Calls follow the shape of the dose curve; as a rule, active = well fitted inhibition curve with a large enough effect; inconclusive = small, poorly fitted or top-dose-only effect; inactive = flat fitted curve, though single readings scatter. The sample as a whole holds a higher share of actives than the screen did.

Molecular target: Beta-lactamase (Escherichia coli (strain K12)) (UniProt P00811)
Sequence (P00811 whole entry, looked up): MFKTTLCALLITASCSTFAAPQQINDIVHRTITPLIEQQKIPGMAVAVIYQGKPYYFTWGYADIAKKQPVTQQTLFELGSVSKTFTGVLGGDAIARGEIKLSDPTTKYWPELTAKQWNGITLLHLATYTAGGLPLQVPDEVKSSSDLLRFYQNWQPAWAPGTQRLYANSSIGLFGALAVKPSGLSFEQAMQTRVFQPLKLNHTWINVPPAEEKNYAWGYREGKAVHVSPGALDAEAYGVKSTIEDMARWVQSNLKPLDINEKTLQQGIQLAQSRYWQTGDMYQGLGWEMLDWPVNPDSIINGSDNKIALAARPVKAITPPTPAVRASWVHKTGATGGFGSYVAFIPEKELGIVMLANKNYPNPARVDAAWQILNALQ
Assay: qHTS Inhibitors of AmpC Beta-Lactamase (assay with detergent); also: nearly all actives have a fitted effect of over 25% in size
Settings: AmpC hydrolysis of nitrocefin, absorbance 480 nm, 0.01% Triton; series mostly up to 114 µM
Procedure: NIH Molecular Libraries Probe Production Network [MLPCN] NIH Chemical Genomics Center [NCGC] Assay Provider: Professor Brian Shoichet, UCSF Assay Overview: This aggregation profiling approach exploits the sensitivity of aggregate formation to detergent. Inhibition of b-lactamase is measured in the presence and absence of 0.01% Triton X-100. This particular assay had the prescence of 0.01% Triton X-100. See Pubchem assay "Promiscuous and Specific Inhibitors of AmpC Beta-Lactamase (assay without detergent)" for related screen. Compounds that inhibit only in the absence of detergent are considered likely promiscuous aggregators. A screen of 1,030 compounds was performed in Brian Shoichet's lab in 96-well format. AmpC activity was measured by following the absorbance at 480 nm. Nitrocefin is a chromogenic substrate: while nitrocefin is yellow (lmax 390 nm), the product of its hydrolysis is red (lmax 486 nm, 17,000 M-1). AmpC beta lactamase was provided by Shoichet Lab, UCSF.
Buffer: 20 mM phosphate buffer, pH 7.0 Triton X-100: No Detergent screen: 0.0001%, Detergent screen: 0.01%. Reagents/Controls: Buffer in columns 3 and 4 as negative control (no enzyme). 5.3 nM AmpC in columns 1, 2, 5-48. Titration of UCSF compound 9 control (from 10 mM, then 1:2) pin-transferred to column 2. Column 1 is neutral (100% activity). Assay Steps: Six uL of reagents were dispensed to 1536-well Greiner black clear bottom plates. Compounds and controls (23 nL) were transferred via Kalypsys PinTool. The plates were incubated for 15 min at room temperature, and then 2 uL of 800 uM solution of nitrocefin was added to start the reaction. The plates were immediately transferred to and read every 20 seconds for 4 min on ViewLux (Perkin-Elmer) High-throughput CCD imager using 480 nm absorbance protocol. During dispense, reagent bottles were kept submerged into 4 deg C water bath. Keywords: NIH Roadmap, MLSCN, MLI, MLSMR, qHTS, NCGC, AmpC Beta-Lactamase, Aggregation
Potency is read from the fitted curve at half-maximal effect.

SMILES | Potency
CCc1ccccc1NC(=O)CSc1nnc([C@@H](NC(=O)OC(C)(C)C)C(C)C)o1 | inactive
CCOc1ccc(C(=O)/C=C/c2cn(CC(O)CN3CCCCCC3)c3ccccc23)cc1 (stereo unspecified) | inactive
COc1ccc(OCCCn2c(C3CC(=O)N(c4ccc(F)cc4)C3)nc3ccccc32)cc1 (stereo unspecified) | inactive
Cn1c(C(=O)Nc2cccc(C(F)(F)F)c2)cc2c(=O)n3ccccc3nc21 | inactive
Cc1ccc2nc(-c3ccc(C)c(NC(=O)Cc4ccccc4)c3)oc2c1 | inactive
COC(=O)c1c(NC(=O)c2cc(=O)c3c(C)cc(C)cc3o2)sc2c1CCCC2 | inactive
CCCCn1cc(S(=O)(=O)c2ccc(OCC)cc2)c(=O)c2cc(OC)c(OC)cc21 | inactive
CCOc1ccc(Nc2c(S(=O)(=O)c3ccccc3)cnc3ccccc23)cc1 | inactive
COc1ccc(-c2nc3sc(CCNC(=O)C(C)(C)C)c(C)n3n2)cc1 | inactive
CC(C)(C)c1ccc(C(=O)NCC(c2ccc(Cl)cc2)N2CCOCC2)cc1 (stereo unspecified) | inactive
Cc1ccc(Nc2c(-c3ccc(N(C)C)cc3)nc3nc[nH]n23)cc1 | inactive
CCc1ccc(N2C(=O)CN(S(=O)(=O)CC)CC2(C)C(=O)NC2CCCCC2)cc1 (stereo unspecified) | inactive
CCOC(=O)c1nnn(CC(=O)NC(=O)Nc2ccccc2F)c1C(=O)OCC | inactive
CC1CCN(S(=O)(=O)c2ccc3c(c2)N(CC(=O)NCCc2ccccc2)C(=O)CO3)CC1 | inactive
CCOC(=O)c1ccc(NC(=O)C2CCN(S(=O)(=O)c3ccc4c(c3)CCCC(=O)N4)CC2)cc1 | inactive
Cc1ccc(N(C(=O)CNC(=O)c2ccco2)C(C(=O)NC2CCCC2)c2ccncc2)cc1 (stereo unspecified) | 14.1 µM (active)
O=C(CCS(=O)(=O)c1ccccc1)N(Cc1cccnc1)c1nc2c(F)cccc2s1 | inactive
CCc1cc2c(cc3c(=O)n(CC(=O)NCCc4ccc(OC)c(OC)c4)ncn32)s1 | inactive
Cc1ccccc1CNC(=O)Cn1c(C)c2cnn(-c3ccccc3)c(=O)c2c1C | inactive
CCc1cccc(C)c1Nc1c(-c2ccc(N(C)C)cc2)nc2ncccn12 | inactive
CCOc1ccc(CNC(=O)Cn2cc3c(n2)-c2c(oc(C(=O)N4CCCC4)c2C)CC3)cc1 | inactive
COc1ccc(N2CCN(C(=O)C3CCCN(C(=O)c4cc5sccc5n4C)C3)CC2)cc1 (stereo unspecified) | inactive
Cc1nn(C(=O)c2c(F)cccc2F)c(C)c1S(=O)(=O)N1CCOCC1 | inactive
Cc1ccc(C)c(N2CCN(CCCNC(=O)Nc3ccc(Cl)cc3)CC2)c1 | inactive
Cc1csc2nc(COC(=O)c3ccccc3NC(=O)c3ccccc3Cl)cc(=O)n12 | inactive
CC(C)Sc1nnc([C@H](Cc2ccccc2)NC(=O)OC(C)(C)C)o1 | inactive
